In the supplement of paper PMC10681739:

Columns and labels:
ETS1 [1] = target: T1, ETS1 (UniProt P14921); assay: ETS1 binding intensity (PBM fluorescence), ETS1 alone (arbitrary fluorescence units); higher = stronger binding; details: ETS1 concentration 1 nM; RUNX1 concentration 0 nM
T1 sequence: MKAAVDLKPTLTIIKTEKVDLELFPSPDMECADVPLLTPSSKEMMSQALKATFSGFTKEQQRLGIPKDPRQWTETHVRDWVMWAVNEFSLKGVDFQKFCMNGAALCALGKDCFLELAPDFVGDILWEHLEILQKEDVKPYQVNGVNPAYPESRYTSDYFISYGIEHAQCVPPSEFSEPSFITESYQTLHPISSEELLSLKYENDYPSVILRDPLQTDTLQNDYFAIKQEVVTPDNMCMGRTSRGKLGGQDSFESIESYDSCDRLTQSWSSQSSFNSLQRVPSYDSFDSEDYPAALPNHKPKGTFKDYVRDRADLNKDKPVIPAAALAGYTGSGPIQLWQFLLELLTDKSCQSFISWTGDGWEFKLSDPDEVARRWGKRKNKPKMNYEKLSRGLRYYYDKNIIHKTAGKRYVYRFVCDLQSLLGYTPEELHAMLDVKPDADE

RUNX1 [2] = target: RUNX1 (UniProt Q01196); assay: RUNX1 binding intensity (PBM fluorescence), RUNX1 alone (arbitrary fluorescence units); higher = stronger binding; details: RUNX1 concentration 2 nM; ETS1 concentration 0 nM
Sequence of RUNX1 (Q01196 whole entry): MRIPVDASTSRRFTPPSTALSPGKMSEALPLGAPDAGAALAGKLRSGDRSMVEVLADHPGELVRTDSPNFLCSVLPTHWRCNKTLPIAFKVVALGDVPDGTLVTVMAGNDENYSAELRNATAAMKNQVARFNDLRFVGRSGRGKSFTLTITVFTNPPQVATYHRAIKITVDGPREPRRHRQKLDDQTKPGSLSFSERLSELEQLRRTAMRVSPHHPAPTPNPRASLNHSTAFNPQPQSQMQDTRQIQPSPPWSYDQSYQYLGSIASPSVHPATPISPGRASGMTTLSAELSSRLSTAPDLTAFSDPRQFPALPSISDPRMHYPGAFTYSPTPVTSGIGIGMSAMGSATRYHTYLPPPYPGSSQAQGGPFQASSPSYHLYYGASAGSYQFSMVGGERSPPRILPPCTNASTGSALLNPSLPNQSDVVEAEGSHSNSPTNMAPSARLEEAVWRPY
Experimental: (§1)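 Cooperative gcPBM on 36-bp genomic probes with neighbouring ETS1 and RUNX1 sites. Recombinant human RUNX1 (2 nM) was incubated alone or with ETS1 (25 nM) and detected with anti-RUNX1 antibody plus Alexa488 secondary. Values are medians over 4 replicate spots; the RUNX1+ETS1 data were normalised to the RUNX1-only data. The probes sit in constant array flanks that are not printed.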

ETS1 [3] = target: T1, ETS1; assay: ETS1 binding intensity (PBM fluorescence) in presence of RUNX1, normalised to ETS1-only experiment (arbitrary fluorescence units); higher = stronger binding; details: ETS1 concentration 1 nM; RUNX1 concentration 25 nM
RUNX1 [4] = target: RUNX1 (UniProt Q01196); assay: RUNX1 binding intensity (PBM fluorescence) in presence of ETS1, normalised to RUNX1-only experiment (arbitrary fluorescence units); higher = stronger binding; details: RUNX1 concentration 2 nM; ETS1 concentration 25 nM
Experimental: as §1
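Wherever RUNX1 binding intensity (PBM fluorescence) in presence of ETS1, normalised to RUNX1-only experiment is given: Full-length recombinant human ETS1 or RUNX1 bound to double-stranded 36-bp genomic probes on microarrays, detected by protein-specific primary antibody and Alexa488 secondary, spot fluorescence as median of four replicate spots.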
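Wherever RUNX1 binding intensity (PBM fluorescence), RUNX1 alone is given: Full-length recombinant human RUNX1 bound to double-stranded 36-bp genomic probes on a high-density microarray, scored as Alexa488 fluorescence per spot via anti-RUNX1 antibody, median of four replicate spots.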

Sequence	ETS1 binding intensity (ETS1 [1])	RUNX1 binding intensity (RUNX1 [2])	ETS1 binding intensity (ETS1 [3])	RUNX1 binding intensity (RUNX1 [4])
GAAAACTAAGCAGGATGTGGTCTCGGCTGGAGCCTG	2730	657	5380	2020
TCCCGAGAGCCGGAAGCAGCCGCAGGCCCCGCCACA	3950	778	4410	1330
AAAAGGCACCAGGAAATGACAGCACCGCAGCACGCC	1290	717	2020	871
AGAGGCAGCTTCCGGAGACTGCTCTGTGGCCAGTTT	794	711	1070	1310
GAGGCCCAGGATGTGGCTGGAGGCCTGTGGTGGGAC	630	700	1130	864
CCTCCTCCAGACCATCCTGGAAACCACTGCCGTTCT	561	1380	488	1360
GAAACAATTTCCTGTACCTCTGTGGTAAAAATGATA	1040	945	1650	2610
AGACCCGGATATGCGCCGGGGACCCCCAGACCGCGC	743	733	697	969
GGCTCGGTGCTGCTTCCTGTGTGGTCAGGATCACAG	1870	846	4270	1790
GTGCTAAGTGAGGAAGTGCAGTTTACCGCACGGTGG	839	675	2410	935
CCTGCCTTCCGTCTTCCAGGCAGAACCACAGAGAGG	432	1180	481	1230
TGGTTTCTCACTGGCGGATGTGGGTGGGTCGCCTCC	4130	723	6390	1100
CACTTCCTCTGTGACTGCAGGTTTCCAACCACAAGC	601	988	1510	2370
GTGTGAAGGAAGTGTGAGATCAAACCACAGCTGGGT	457	874	901	947
TGTGTAACTTCCTGGCTTTGGTGGTTTCCCCCTCCT	1150	757	1390	2180
AATCATTTCCTGCCCTAACGTTTGTGGTCTGCCTAG	728	832	1720	2760
CCTTCCTTCCTGCTGTGTACGTTGTGGTCACAGCAC	419	1240	932	3550
GCAGAGAGGAAGTGTGGGGGTGGAGGAGGCCGCAGA	681	828	973	1000
ACTCCTCCCGCTTCCGCTGCCGCAGCCGGTCGTAAC	1280	1310	1680	3470
TTTCCTCGGATTCCCGGATGTGGGTGAGTTCATTTG	5690	809	9630	2000
GTGCAGACAGGAAATAGCTGCTCTGCGGCAGCCCGA	5830	752	6350	1070

Sequence	ETS1 binding intensity (ETS1 [1])	RUNX1 binding intensity (RUNX1 [2])	ETS1 binding intensity (ETS1 [3])	RUNX1 binding intensity (RUNX1 [4])
AGTCTAACCAACAAAGGATGTGGTAGGTAAAAGGTT	1250	834	2640	959
TATGGCGGGCAGGAAGTGCGGGTGCGCGCCTGCGCA	4640	642	5650	1360
AGCCTGGCCTCGGCAGGATGTGGGTGTAGGTCATGC	4780	732	7380	999
CTTCTACTTCCTGCCCCGCCCCCAGCTGTGGTCACA	1420	1490	3150	3430
GGCAACCTGAGCTTCCGTGTAAAACCACAGTGTGAC	372	1100	964	1290
TGGGGAGCAGGAAGCTGGGGGCGGTTGTGGAGGGAC	1130	723	1600	867
CTGGGGAGGAAGCCTGAGGTGTGTGGTTTTGTTAAC	374	1040	811	983
GTGCCGGCGGCCGGATGTGGGCGGGGCCACGGGGAG	8590	753	16200	4170
ACACCCCAGGCAGGATGTGGTAGGGGTTGCCCCAGA	2740	741	5030	2080
AAGTGAAGAGCTTCCGCCGGGAGACCGCGGCTGCAG	592	737	686	1250
CCCAACCATTTCCGCCACACCTCCAACCCACTGCCG	647	2030	542	4660
GGGGAACGGAAGCTGCTGTCGTTACTGGCGGTTGTA	1510	767	1320	929
GCCAGGAGGACTTCCGGGTGGGTGTGGTATCTGCGA	1320	780	2540	2300
ATACCGGCGCATCCGGATTTTGAAGCCGCAGTGGAC	728	673	774	1200
CACGGAGCCACTTCCGGCGGCTGTGGGCGCAAAACC	3620	752	4210	3120
TGCTTCCCGTCCGTGTCGCGGCCCTGCGGTTGGCGG	324	1080	813	3310
AAACATCATAGGAAGTGGATTTTGTGGTGAGAGACA	1160	870	3880	1130
TTAGCACATCCTGGGTACACAGACCACAGCCTCCTC	367	972	475	2140
CTGTCTGCTTCCCGTGGCCAGCCCTGACCGCGGCCC	351	1060	621	1430
GATACCTAGAAGCCAGGAAACCGCGAGCTGCAGTCC	1080	1190	2130	1380
GGACTGCGTTTCCGGACACTGCGGGTGCCGGTAGCC	1290	671	1680	1450

Sequence	ETS1 binding intensity (ETS1 [1])	RUNX1 binding intensity (RUNX1 [2])	ETS1 binding intensity (ETS1 [3])	RUNX1 binding intensity (RUNX1 [4])
TGTCTCATTTCCTGTAGGTAACAGGCACCACAATAG	1550	968	1470	1780
GCCAGCGGGGCTTCCGGCCCCGCAGGCAGAAGTCGA	1460	646	1290	1260
ACCACGAGCCCAGGATGCGGTTTATGCGCTGTCGGG	699	2660	2890	4230
GCTCATTTCCTGGCCGCTCCTGGGCTTCGCGGTGAG	498	834	716	1730
GGGCCAGAGACGCCGGAAGTGACCGCGCGGTGCGCC	11700	729	18400	1210
CTCGCGATTCCTCTTCCGCTGCGGTCTCCTTAACAC	634	1290	841	2170
TCACATCCTGTAATGGTTTGCGCATACCACAGTTCT	455	825	684	1740
TGCAGTCTCAACTTCCTGCGGTCAAGTGATCCTTCA	654	3750	1410	6540
ATATATCACCCCTTCCTTGCAAAACCACAAGACCAA	508	6030	1490	8230
GAGGGCTGCTTCCTGCTCTGTGGAGGCCGCAGCGGG	555	682	594	1270
AGCCCGCCGGAAACTAGCGTCACCGCGCCAAGGTTC	1440	691	1250	1160
CACCTCACAGCCCGGATACAAACCGCCTACCCGCCC	780	1300	980	1230
GGCCAACGAGAGCGCTTCCGGCCGCAGCCACGGCGG	1950	735	3000	1420
GCGGGAAAAGGGAAGTTTGCGGGAGGTCAAATCCAC	563	867	550	968
GCTAAGAGCAGGAAATGATCTGGGAACCACCATCAC	2690	719	3070	918
ACCACCCACTTCCCGCGCAGTTCCAAACCGCGACCA	302	1590	795	5270
GCCATTAAAGCAGCTTCCTGTGGGCGCGGCGCAGGA	888	753	867	1010
CATGGTTGTTATTTCCTCACCACAATATGTGACATT	386	1200	463	1300
CACCGCCGGAGTCCCGGATGTGGTTGCTAGGGCAGC	5070	767	14900	3280
TGCGCCGCTTCCGCTGCCCGAGGAAGAGCCGCAGTC	1090	802	1230	1870
GAGGGTTGCTGGGGGGAAGTGTGGTAAATCTTTTCC	458	938	475	930

Sequence	ETS1 binding intensity (ETS1 [1])	RUNX1 binding intensity (RUNX1 [2])	ETS1 binding intensity (ETS1 [3])	RUNX1 binding intensity (RUNX1 [4])
CAACCTGCTATAAGGAAGTTAAACCGCAGCTCACCG	718	3670	5980	5610
CACCTAAAGCCATTGGGATGTGGTTTCTCTTTTTCA	388	1040	894	1010
GCGAAAGGAACTTCCTTTGCATGCGGTCAGAGTGCT	477	892	2280	2490
TTTCTGAAACCCTCAGGATGTGGGTTTTCACACTGT	1310	800	6900	1100
AGGAGAAGGAAGAGGATGTTGAGGTTGGGGGAAACC	1610	726	2530	882
CAACACAGGATGTGCAGTATTATACCGCAAAGCACT	1710	1150	6950	2070
CGGGACCTGTTTCCTTGGGAACCACAAGATAAGACC	407	709	520	892
TGGACGTAACACTCAGGAAGTGGTCAACCTTGCTGC	2630	820	5810	1340
ACACTGGCCGGAAGGGGCGGGACCGCGAGTTAAGAG	1280	791	2380	1320
CCAGAGGGCGGAAGTGGGAGCTGCGACCGCGCTCCC	3670	690	6280	1880
AAAGAGGAAATCACGTACCCGAAAACCACATGCACA	530	1010	1370	928
GCTAAGGTGAAAGGAAGTGGGTTTTGTCTTTTTTTT	2500	854	4150	1340
GTAGCTCCTCCCACTTCCCGTGGTTTTCGGTTGAAC	564	1240	916	2760
CAGAAAAGGCAGGAAGTGGTACAAACCACAAAAGGC	5820	1320	49600	8000
GCCATCCGCAGGACTCCGCGTTCTCGCGGTAAGTGG	384	736	464	883
GCCTGTGGAGTTGCAGGATGTGGTTGGCGAAAAGAA	2130	905	7880	1360
CTGTTTCCTGCCTTTGCTGTCTGTGACCGCATCAGT	478	1310	1490	2840
GTGGGTTTAGGATATGGGTGTGGTTTCTAATTGTCT	428	885	653	1020
